# Reference: ChEMBL document CHEMBL1961873, “Compounds: GSK PKIS; Assays: Nanosyn kinase panel” (2012)
# Key:
# [1] = target: T1, 3-phosphoinositide-dependent protein kinase 1 (Homo sapiens) (UniProt O15530); settings: at 0.1 µM;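 further: values are mean inhibition of PDK1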
# T1 sequence (whole entry): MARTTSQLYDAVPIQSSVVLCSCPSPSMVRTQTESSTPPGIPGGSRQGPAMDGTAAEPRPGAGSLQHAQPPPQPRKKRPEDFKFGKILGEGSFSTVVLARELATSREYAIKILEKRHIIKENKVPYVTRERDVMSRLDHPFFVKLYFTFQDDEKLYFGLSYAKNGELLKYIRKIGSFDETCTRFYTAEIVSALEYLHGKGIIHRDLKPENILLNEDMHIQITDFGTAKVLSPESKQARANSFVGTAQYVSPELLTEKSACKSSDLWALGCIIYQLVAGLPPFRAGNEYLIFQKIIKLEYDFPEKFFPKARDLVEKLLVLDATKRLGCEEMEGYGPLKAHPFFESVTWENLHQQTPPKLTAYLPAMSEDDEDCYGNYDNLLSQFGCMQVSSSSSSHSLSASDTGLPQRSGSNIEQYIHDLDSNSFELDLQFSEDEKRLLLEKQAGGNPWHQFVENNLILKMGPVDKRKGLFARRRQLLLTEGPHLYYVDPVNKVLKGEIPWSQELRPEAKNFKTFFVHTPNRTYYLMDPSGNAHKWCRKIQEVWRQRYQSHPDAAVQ
# [2] = target: cAMP-dependent protein kinase catalytic subunit alpha (Homo sapiens) (UniProt P17612); settings: at 0.1 µM
# [3] = target: cAMP-dependent protein kinase catalytic subunit alpha (Homo sapiens) (UniProt P17612); settings: at 1 µM
# [4] = target: Protein kinase C alpha type (Homo sapiens) (UniProt P17252); settings: at 0.1 µM
# [5] = target: Protein kinase C alpha type (Homo sapiens) (UniProt P17252); settings: at 1 µM
# [6] = target: Protein kinase C beta type (Homo sapiens) (UniProt P05771); settings: at 0.1 µM
# Chain of Protein kinase C beta type (Homo sapiens) (P05771 2-671 limits assumed): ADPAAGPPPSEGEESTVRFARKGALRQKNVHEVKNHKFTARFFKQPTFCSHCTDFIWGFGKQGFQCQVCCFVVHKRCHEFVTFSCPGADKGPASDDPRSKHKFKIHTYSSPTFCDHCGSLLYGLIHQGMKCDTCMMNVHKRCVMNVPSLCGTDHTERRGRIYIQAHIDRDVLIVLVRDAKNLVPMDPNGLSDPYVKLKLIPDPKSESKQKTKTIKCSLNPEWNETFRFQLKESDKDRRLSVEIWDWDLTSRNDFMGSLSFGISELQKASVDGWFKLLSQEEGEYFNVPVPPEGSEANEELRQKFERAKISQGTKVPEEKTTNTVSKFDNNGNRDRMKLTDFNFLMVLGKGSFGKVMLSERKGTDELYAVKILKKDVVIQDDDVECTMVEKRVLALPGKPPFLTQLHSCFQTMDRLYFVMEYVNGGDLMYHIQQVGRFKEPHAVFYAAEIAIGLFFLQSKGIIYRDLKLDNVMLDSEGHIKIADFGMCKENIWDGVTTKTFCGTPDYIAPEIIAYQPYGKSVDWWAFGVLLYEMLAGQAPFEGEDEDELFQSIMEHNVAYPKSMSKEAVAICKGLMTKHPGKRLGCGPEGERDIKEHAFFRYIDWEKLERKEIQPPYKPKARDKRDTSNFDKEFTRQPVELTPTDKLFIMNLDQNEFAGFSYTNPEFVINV
# [7] = target: Protein kinase C beta type (Homo sapiens) (UniProt P05771); settings: at 1 µM
# [8] = target: Protein kinase C eta type (Homo sapiens) (UniProt P24723); settings: at 0.1 µM
# Chain of Protein kinase C eta type (Homo sapiens) (P24723 whole entry): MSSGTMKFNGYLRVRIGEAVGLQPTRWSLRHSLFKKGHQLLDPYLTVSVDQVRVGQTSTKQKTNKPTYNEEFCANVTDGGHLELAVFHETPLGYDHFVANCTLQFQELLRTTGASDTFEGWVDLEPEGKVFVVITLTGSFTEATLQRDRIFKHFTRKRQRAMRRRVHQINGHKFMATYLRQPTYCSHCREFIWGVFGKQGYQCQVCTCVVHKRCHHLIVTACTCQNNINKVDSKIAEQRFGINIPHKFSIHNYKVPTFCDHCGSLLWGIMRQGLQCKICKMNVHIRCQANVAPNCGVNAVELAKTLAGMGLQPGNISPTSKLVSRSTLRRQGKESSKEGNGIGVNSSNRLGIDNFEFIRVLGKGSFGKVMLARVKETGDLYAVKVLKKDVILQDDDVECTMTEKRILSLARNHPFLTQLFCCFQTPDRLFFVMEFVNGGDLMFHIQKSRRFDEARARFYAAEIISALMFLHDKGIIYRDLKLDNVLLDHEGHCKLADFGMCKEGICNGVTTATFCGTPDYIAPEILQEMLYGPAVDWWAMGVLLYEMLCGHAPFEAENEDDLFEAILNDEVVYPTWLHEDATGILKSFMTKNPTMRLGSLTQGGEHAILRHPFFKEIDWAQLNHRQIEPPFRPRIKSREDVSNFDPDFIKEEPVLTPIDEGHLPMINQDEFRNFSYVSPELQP
# [9] = target: Protein kinase C eta type (Homo sapiens) (UniProt P24723); settings: at 1 µM
# [10] = target: Protein kinase C gamma type (Homo sapiens) (UniProt P05129); settings: at 0.1 µM;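 further: values are mean percent inhibition of PKC gamma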
Structure (SMILES),inhibition [1] [%],inhibition [2] [%],inhibition [3] [%],inhibition [4] [%],inhibition [5] [%],inhibition [6] [%],inhibition [7] [%],inhibition [8] [%],inhibition [9] [%],inhibition [10] [%]
CCS(=O)(=O)c1ccc(OC)c(Nc2ncc(-c3cccc(OC)c3)o2)c1,1.14,1.07,1.26,1.39,5.21,0.07,-1.05,-0.85,1.66,2.11
Nc1ccc(C#Cc2cncnc2Nc2ccc(OCc3cccc(F)c3)c(Cl)c2)cc1,-0.28,3.59,2.77,0.42,1.03,1.2,2.03,4.79,2.72,-0.9
CS(=O)(=O)Nc1cccc(-c2ccc3c(NC(=O)C4CC4)n[nH]c3c2)c1,-0.34,0.91,1.02,0.79,1.61,-1.18,-0.16,1.82,3.34,1.6
COc1cc2ncn(-c3cc(OCc4ccccc4S(C)(=O)=O)c(C#N)s3)c2cc1OC,5.59,2.29,3.77,1.33,2.72,2.71,5.16,0.91,-1.63,1.77
N#Cc1cccc(Nc2nccc(-c3cnn4ncccc34)n2)c1,2.83,2.6,12.8,26.2,72.8,2.69,20,7.07,31.9,6.2
COc1ccc2ncnc(Nc3ccc(OCc4ccccc4)cc3)c2c1,1.04,2.11,1.43,-0.06,1.22,0.57,2.16,-0.44,-0.65,0.01
O=C1Nc2ccc(-c3cccnc3)cc2C1=Cc1cc(Br)c(O)c(Br)c1,3.18,1.62,1.19,1.72,2.45,0.24,-1.03,3.09,0.7,4.09
NS(=O)(=O)c1ccc(Nc2cc(-c3cccc(O)c3)n[nH]2)cc1,1.78,3,2.6,1.01,1.85,-3.34,1.78,3.19,2.17,2.3
FC(F)(F)c1ccc(-c2nn3ncccc3c2-c2ccnc(Nc3ccc4c(c3)OCCO4)n2)cc1,1.11,6.1,6.96,0.99,1.28,8.14,11.9,1.27,6.69,5.17
C[C@@H](Oc1cc(-n2cnc3ccc(OCC4CCN(C)CC4)cc32)sc1C(N)=O)c1ccccc1C(F)(F)F,0.45,-0.41,1.15,0.1,9.63,0.2,5.91,-5.73,5.16,3.29
COc1cc(Nc2nccc(-c3cnn4ncccc34)n2)cc(OC)c1,3.22,2.46,10.7,12.4,64,0.12,8.95,3.16,3.86,0.71
COc1cccc(-n2ncc3c(N/N=C/c4ccc(C)cc4)ncnc32)c1,0.64,3.22,2.93,0.52,1.66,0.67,1.01,5.56,4.73,2.06
CN(C)C(=O)O[C@H]1CN[C@H](C#Cc2cc3ncnc(Nc4ccc(OCc5cccc(F)c5)c(Cl)c4)c3s2)C1,1.92,2.32,4.73,0.57,-0.37,-1.06,0.39,1.05,1.68,3.2
CN(C)C(=O)O[C@@H]1CN[C@@H](C#Cc2cc3ncnc(Nc4ccc(OCc5cccc(F)c5)c(Cl)c4)c3s2)C1,0.77,0.67,1.2,0.33,1.13,-1.27,2.12,4.86,1.38,-1.57
Nc1nccc(-c2c(-c3ccc(F)cc3)nn3cc(C(F)(F)F)ccc23)n1,-0.37,0.74,2.17,0.05,1.25,-1.02,0.52,-1.68,1.15,-1.38
COc1cc2ncnc(Nc3ccc(C)c(O)c3)c2cc1OC,1.3,2.17,3.17,1.06,3.24,1.28,5.43,3.76,0.65,2.11
COC(=O)c1cncc(/C=C/c2c(C)cc(O)cc2C)c1,-0.19,1.8,2.3,0.98,1.39,0.78,2.09,4.57,5.34,6.64

Structure (SMILES),inhibition [1] [%],inhibition [2] [%],inhibition [3] [%],inhibition [4] [%],inhibition [5] [%],inhibition [6] [%],inhibition [7] [%],inhibition [8] [%],inhibition [9] [%],inhibition [10] [%]
O=S(=O)(CCOCc1ccc(-c2ccc3ncnc(Nc4ccc(OCc5cccc(F)c5)c(Cl)c4)c3c2)o1)c1ccccc1,-0.28,0.54,-0.2,0.23,0.58,-0.21,-0.92,1.32,1.22,0.84
NS(=O)(=O)c1ccc(NC=C2C(=O)Nc3ccc4ncsc4c32)cc1,30.1,2.64,11.8,1.14,8.8,0.12,2.75,6.21,4.18,3.84
Cc1ccc2c(-c3ccnc(Nc4ccc5c(c4)OCCO5)n3)c(-c3ccc(C(F)(F)F)cc3)nn2n1,-0.78,4.47,7.16,0.21,1.55,2.2,2.03,0.94,3.26,1.27
COC(=O)Nc1nc2cc(Oc3ccc(NC(=O)Nc4cccc(Br)c4)cc3)ccc2[nH]1,3.36,1.25,1.19,1.04,1.61,-0.97,2.4,-0.37,4.28,-0.79
COc1cccc(-n2nc(C)c3c(N/N=C(\C)c4ccncc4)ncnc32)c1,2.62,0.69,-0.34,-0.84,-1.11,0.03,-2.45,-0.66,-5.32,1.51
Cc1cc(-c2ccccn2)cc(C)c1/C=C/c1cncc(-c2nn[nH]n2)c1,-0.5,1.63,1.8,0.99,3.52,0.54,0.37,2.25,5.16,1.57
COc1cc(/C=N/Nc2ncnc3c2cnn3C(C)C)ccc1O,5.59,1.05,3.87,0.6,2.74,0.72,3.01,0.82,3.21,-1.82
NC(=O)c1sc(-n2cnc3ccccc32)cc1OCc1ccccc1Br,1.27,1.4,4.48,1.58,2.92,-0.55,0.73,5.09,2.7,1.38
c1ccc(Nc2ncc(-c3ccccc3)o2)cc1,4.59,2.19,3.41,1.37,2.47,-0.26,-0.49,2.48,5.31,2.57
CN(C)c1cc2c(Nc3ccc4c(cnn4Cc4ccccc4)c3)ncnc2cn1,2.47,1.45,1.92,-0.01,0.82,0.49,1.62,-1.26,1.17,0.1
c1ccc(Cc2nc3ccc(Nc4ncnc5ccccc45)cc3[nH]2)cc1,0.78,1.15,2.76,1.22,4.52,1.26,1.59,2.55,2.75,1.69
CC(C)c1ccc(Nc2nccc(-c3cnn4ncccc34)n2)cc1,2.46,1.64,1.72,0.38,6.9,0.55,1.57,1.03,3.89,1.93
CCn1c(-c2nonc2N)nc2c(C#CC(C)(C)O)nc(OCCNC)cc21,1.35,11.6,49.2,0.49,3.55,4.85,29.9,78.9,95.4,-2.02
Oc1cccc(-c2nc(-c3ccccc3)[nH]c2-c2ccncc2)c1,4.03,2.46,6.88,0.69,3.01,2.07,8.23,2.41,9.76,2.86
NS(=O)(=O)c1cccc(Nc2cc(-c3ccc(F)cc3)n[nH]2)c1,0.96,5.01,6.49,0.02,1.69,2.83,6,2.29,5.6,4.38
ON=C1CCc2cc(-c3nc(C4CCNCC4)[nH]c3-c3ccncc3)ccc21,-0.07,1.54,18.8,1.13,2.47,-0.12,11.1,-0.55,2.63,-1.91
